In the library only some 0.45% were active in any assay of this set; here they are far more common.
B2AR arrestin: beta2AR (human) beta-arrestin recruitment activity | beta-arrestin recruitment to beta2AR, cell-based reporter | Potency, µM (titrated, usually from 46.1 µM), for inactives: at the top dose activation, hits mostly activators | actives 0.02% (n = 330,000);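 further: 0% = DMSO controls and full agonism = EC100 isoproterenol or metaproterenol; nearly all actives have a fitted effect of over 65% in size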
Anesthetic bind: candidate novel general anesthetic via apoferritin binding; P02791; apoferritin/1-aminoanthracene competitive binding, fluorescence; Potency, µM (top dose mostly 77.5 µM), inactives show at the top dose activity change, negative = displacement, actives largely listed as inhibitors; actives 0.074% (n = 350,000); AID 485281; further: nearly all actives have a fitted effect of over 20% in size
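Steps: apoferritin (10 uM) was premixed with half-saturated 1-AMA in PBS, compounds were pin-transferred, plates stood 10 min at room temperature, fluorescence was read at 380/535 nm, and curves were fitted with a Hill equation.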
PGK inhibitor: T. brucei PGK inhibition | actives 0.043% (n = 380,000) | Potency, µM (highest dose often 57.5 µM), for the others: top-dose activity change, negative = inhibition, usual class: inhibitors | AID 602233 | PGK/GAPDH coupled, Kinase-Glo luminescence, 60 min; further: nearly all actives have a fitted effect of over 60% in size
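Recombinant glycosomal PGK reaction used 1,3-bisphosphoglycerate generated in-well by GAPDH (100nM final) in 100mM TEA pH 7.6, 5mM MgCl2, 0.01% Tween-20. After 60 minutes at room temperature, ATP was read by Kinase-Glo Plus luminescence end-point.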
Pin1 inh: human Pin1 inhibition. Q13526. Pin1 FP peptide displacement, HiFluor488, 10 min. Potency, µM (series often up to 115 µM), without a hit: top-dose activity, negative = inhibition, actives largely listed as inhibitors. actives 0.009% (n = 390,000). AID 504891; active means well fitted inhibition curve with a large enough effect in the polarisation, with a control signal flat, not every such curve was filed as active; inconclusive means small, poorly fitted or top-dose-only effect, or effect the other way, or a change in a side signal; inactive means no such curve, though single readings can be large or run the other way; the % refers to the polarisation
Target sequence (Q13526 whole entry, looked up): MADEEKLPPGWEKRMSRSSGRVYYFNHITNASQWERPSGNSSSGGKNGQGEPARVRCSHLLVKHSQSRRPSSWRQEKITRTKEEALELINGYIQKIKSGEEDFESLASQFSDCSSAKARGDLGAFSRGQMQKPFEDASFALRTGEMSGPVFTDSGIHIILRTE
FEN1 inhibitor: blocks human flap endonuclease 1; P39748; Recombinant FEN1 flap cleavage, fluorescence, 15 min; Potency, µM (series often up to 114 µM), for the others: at the highest dose activity change, negative = inhibition, hits mostly inhibitors; actives 0.35% (n = 390,000); AID 588795; further: nearly all actives have a fitted effect of over 65% in size
Target sequence (P39748 whole entry, looked up): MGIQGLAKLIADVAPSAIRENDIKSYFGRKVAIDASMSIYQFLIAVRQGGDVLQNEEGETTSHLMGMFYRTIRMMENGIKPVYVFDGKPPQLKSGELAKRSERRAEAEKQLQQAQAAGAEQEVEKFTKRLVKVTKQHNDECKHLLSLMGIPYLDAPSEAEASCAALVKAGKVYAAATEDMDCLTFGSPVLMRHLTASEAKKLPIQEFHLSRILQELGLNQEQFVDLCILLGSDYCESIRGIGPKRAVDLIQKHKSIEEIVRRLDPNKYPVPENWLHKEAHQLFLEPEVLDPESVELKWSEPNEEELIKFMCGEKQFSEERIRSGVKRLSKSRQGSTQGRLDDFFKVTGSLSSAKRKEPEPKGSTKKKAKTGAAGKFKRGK
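Steps: FEN1 (10 nM) dispensed; compound added by pin tool; 15 min at room temperature; substrate added to 50 nM final; reads at 0 min and 15 min; data normalized and fitted (four-parameter Hill).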
Chronic BCR inh: inhibitors of chronic active B-cell receptor signaling | ABC-DLBCL IkBa-CBG/CBR reporter, luminescence ratio, 4 h | Potency, µM (titrated, usually from 46.1 µM), for inactives: top-dose activity change, negative = inhibition, usual class: inhibitors | actives 0.05% (n = 340,000) | AID 493014; active means well fitted inhibition curve with a large enough effect in the signal ratio, with a control signal flat, not every such curve was filed as active; inconclusive means small, poorly fitted or top-dose-only effect, or effect the other way, or a change in a side signal; the % refers to the signal ratio;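 further: plate controls were basal doxycycline-induced cells for no effect and cells given 10 µM MG132 for full effect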
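TMD8 human ABC-DLBCL cells with doxycycline-inducible IκBα–green luciferase fusion and unfused red luciferase, in 0.5% FBS medium; compounds up to 46 uM, 4 h at 37C. Green/red luminescence ratio, filter-overlap corrected, fitted to concentration-response curves.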
An asterisk follows results filed as active; i = inactive; ? = inconclusive; nt = no result shown; [ ] = remark or other dose. Unless noted, the call rests on the fitted dose curve; in most records, active means well fitted curve in the direction sought with a large enough effect; inconclusive means small, poorly fitted or top-dose-only effect, or another doubt; inactive means no such curve, though single readings can be large; an effect the other way counts as inactive or inconclusive. Unless noted, on the % scale 0 is the no-effect control and ±100 the full control effect; potency means the concentration at half of the fitted maximal effect.

SMILES	B2AR arrestin	Anesthetic bind	PGK inhibitor	Pin1 inh	FEN1 inhibitor	Chronic BCR inh
CSc1ccc(C=NNc2ccc(S(=O)(=O)Nc3ccccc3C(=O)O)cc2[N+](=O)[O-])cc1	0%	nt	?	nt	-5%	?
Nc1[nH]ncc1N=Nc1ccc(Cl)cc1	-1%	32µM*	-8%	1%	-1%	-21%
O=C(O)C1=CCC=CC1C(=O)O (stereo not given)	nt	nt	13µM*	nt	nt	nt
O=C(CSc1nc2sc3c(c2c(=O)n1-c1ccccc1)CCCC3)N/N=C/c1ccccc1C(=O)O	0%	4%	?	1%	50µM*	-1%
O=c1/c(=C\c2cc([N+](=O)[O-])cc([N+](=O)[O-])c2O)sc2nc3ccccc3n12	0%	?	?	?	56µM*	0%
COc1cc(C(=S)N2CCN(c3cccc(Cl)c3)CC2)ccc1O	-1%	-17%	-7%	-1%	-20%	-28%
Cc1ccc(Nc2nn3c(=O)c4ccccc4nc3s2)cc1C	nt	nt	nt	4%	nt	nt
O=C1/C(=C\c2ccco2)SC(=S)N1c1ccc(O)cc1	-1%	-13%	-2%	2%	-7%	?
CC(C)N=c1scc(-c2ccco2)n1/N=C/c1ccc(O)c(O)c1	-1%	-13%	-9%	-2%	-32%	?
O=C(c1ccccc1O)N(Cc1ccco1)Cc1ccco1	nt	nt	nt	-13%	nt	nt
COC(=O)c1ccc([C@H]2Nc3ccc(S(=O)(=O)Nc4ccc(F)cc4)cc3[C@H]3C=CC[C@H]32)cc1	nt	-22%	9%	-5%	-20%	nt
O=C(Nc1ccc2nc(-c3ccco3)c(-c3ccco3)nc2c1)NC1CC1	0%	52%	?	nt	50µM*	?
Cc1ccc(S(=O)(=O)Nc2ccc(O)c3ncccc23)cc1	0%	-16%	-10%	-8%	13µM*	6%
O=C(Oc1c(CN2CCOCC2)cc(Cl)c2cccnc12)c1ccccc1	?	-11%	-8%	-7%	-16%	?
CN(C)c1cccc(-c2ncnc(N3CCC(C(N)=O)CC3)n2)c1	nt	nt	nt	-23%	nt	nt
Cc1ccc(-c2nn(-c3ccccc3)cc2C2CC(c3cccs3)=NN2C(=O)CCCC(=O)O)cc1 (stereo not given)	0%	-9%	?	?	50µM*	6%
CC1=C(C)/C(=N\OS(=O)(=O)c2ccccc2)C=CC1=O	?	28µM*	-4%	7%	-6%	?
Cc1ccsc1CN(C)c1ncnc2ccc(-c3ccc4c(c3)OCO4)cc12	nt	nt	nt	14%	nt	nt
CC1C/C(=N\NC(N)=S)c2cc(Cl)ccc2S1 (stereo not given)	6.3µM*	5%	-7%	?	11%	?
O=C(O)c1ccc2c(c1)[C@@H]1C=CC[C@@H]1[C@H](c1ccccn1)N2	nt	nt	?	?	32µM*	nt
COc1ccccc1NC(=O)N1CCC(c2nc3cc(C)c(C)cc3[nH]2)CC1	0%	1%	-5%	-2%	6%	18µM*
Nc1ccc(C23CC4CC(CC(C4)C2)C3)cc1	0%	8.9µM*	-1%	4%	0%	6%
Cc1ccc(/C=[N+](\[O-])c2ccc(N(C)C)cc2)c2nsnc12	0%	-17%	-19%	21%	?	10µM*
CCOC(=O)N1CCc2c(sc3ncn(Cc4ccc(F)cc4)c(=O)c23)C1	0%	-5%	0%	-4%	-6%	0%
COC(=O)c1ccc(/C=N/OCC(=O)NC2CCCC(C)C2C)cc1 (stereo not given)	0%	11µM*	i	-1%	-3%	-3%
SMILES	B2AR arrestin	Anesthetic bind	PGK inhibitor	Pin1 inh	FEN1 inhibitor	Chronic BCR inh
COc1ccc2c(c1)c(=O)c(C(=O)c1ccc(C)c(C)c1)cn2CC(=O)Nc1ccc2c(c1)OCCO2	nt	-7%	-7%	-5%	2%	nt
CC(CS(=O)(=O)c1ccc2c(c1)NC(=O)CS2)C(=O)NCc1ccccc1Cl (stereo not given)	1%	-9%	7.9µM*	?	-21%	-1%
O=c1c2c3c(sc2ncn1Cc1ccc(F)cc1)CCC3	0%	25µM*	7%	12%	2%	0%
c1nc(NCc2ccc3c(c2)OCO3)c2cc(-c3ccoc3)ccc2n1	0%	nt	-9%	7%	-14%	?
Cc1c2cnn(CC(=O)Nc3c(F)c(F)cc(F)c3F)c(=O)c2c(C)n1Cc1ccccc1F	3%	-10%	-22%	?	79µM*	?
Brc1cccc(C2Nc3cccc4cccc(c34)N2)c1	-1%	-11%	0%	?	-6%	-3%
COc1ccc(/C=C/C(=O)OCC(=O)NC2CCCC(C)C2C)cc1 (stereo not given)	-1%	nt	-6%	5%	0%	3%
CSc1cc2c(s1)c1cnn(Cc3ccccc3F)c(=O)c1n2C	nt	nt	nt	3%	nt	nt
COc1cc(F)c(S(=O)(=O)N2CCN(S(=O)(=O)c3cccs3)CC2)c(F)c1	nt	nt	nt	1%	nt	nt
COc1cc(CNCc2ccccn2)ccc1OCc1ccc(Cl)cc1Cl	0%	20µM*	5%	3%	0%	1%
CC(C)(C)n1ncc2c(=O)n(Cc3ccc(Cl)cc3F)cnc21	nt	nt	nt	nt	-16%	nt
Cc1ccc(NS(=O)(=O)c2cc3c(cc2N2CCC2)NC(=O)CC3)cc1C	nt	nt	nt	-3%	nt	nt
O=C1CCCC2=C1C(c1ccccc1Cl)N=C(Nc1nc3ccccc3o1)N2 (stereo not given)	nt	nt	nt	-6%	nt	nt
CSC1=NSC2=NC(=O)/C(=C/c3coc4ccccc4c3=O)C(=N)N12	-1%	-2%	-13%	?	79µM*	?
CS(=O)(=O)Nc1cccc(-c2cn3c(n2)SCC3)c1	0%	-11%	3%	nt	20µM*	4%
COC(=O)C/C=C\[C@@H](C)[C@@H]1C=C[C@H](OC(C)=O)[C@H](COC(C)=O)O1	nt	-1%[15.3 µM]	nt	nt	nt	nt
CCc1ccccc1NC(=O)c1cccc(NC(=O)/C=C/c2ccco2)c1	0%	-18%	-2%	24%	6%	?
O=C1CCc2cc(S(=O)(=O)Nc3ccc(Cl)c(Cl)c3)c(F)cc2N1	nt	nt	nt	-2%	nt	nt
N#Cc1nc(Nc2ccc(C(F)(F)F)cc2)nc(NC2CCCC2)n1	nt	nt	nt	10%	nt	nt
COc1ccc(NS(=O)(=O)c2ccc(O)c(NC(=O)c3cc4c(C)nn(-c5ccc(F)cc5)c4s3)c2)cc1	-1%	-20%	-17%	?	56µM*	0%
O=C(COC(=O)c1ccc([N+](=O)[O-])o1)NC1CCCC1	0%	nt	i	-7%	?	?
O=S1(=O)N=C(Oc2ccc3ccccc3c2)c2ccccc21	nt	nt	nt	2%	nt	nt
Cn1c(-c2ccc3nc(N)sc3c2)nc2cc(N)ccc21	0%	13%	-10%	?	56µM*	?
